Activity change, negative = inhibition and outcome data for 32 compounds are collected here from PubChem BioAssay (NCATS).

The structures appear in SMILES notation. Results filed as inconclusive are left out. The source made the active and inactive calls. Calls come from the whole dose curve; as a rule, active = well fitted inhibition curve with a large enough effect; inconclusive = small, poorly fitted or top-dose-only effect; inactive = no such curve, though single readings can be large or run the other way.

Chain of Protein phosphatase 1D (Homo sapiens) (O15297 whole entry, looked up): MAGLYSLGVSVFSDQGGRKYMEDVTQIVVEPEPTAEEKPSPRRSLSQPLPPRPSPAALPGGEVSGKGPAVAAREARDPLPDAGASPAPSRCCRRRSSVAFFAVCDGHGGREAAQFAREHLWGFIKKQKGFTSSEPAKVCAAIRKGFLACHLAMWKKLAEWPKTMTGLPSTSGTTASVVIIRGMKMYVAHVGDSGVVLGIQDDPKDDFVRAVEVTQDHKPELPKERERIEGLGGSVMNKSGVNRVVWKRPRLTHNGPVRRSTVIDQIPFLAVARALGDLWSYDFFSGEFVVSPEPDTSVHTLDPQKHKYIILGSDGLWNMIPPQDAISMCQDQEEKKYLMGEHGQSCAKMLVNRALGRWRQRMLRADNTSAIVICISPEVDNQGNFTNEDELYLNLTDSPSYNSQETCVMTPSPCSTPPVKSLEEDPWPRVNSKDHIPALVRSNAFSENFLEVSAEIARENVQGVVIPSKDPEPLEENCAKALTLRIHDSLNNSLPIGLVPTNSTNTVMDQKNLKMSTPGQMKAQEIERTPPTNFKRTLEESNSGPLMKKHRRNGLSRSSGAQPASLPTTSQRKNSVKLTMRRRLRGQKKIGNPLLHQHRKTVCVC

The assay concerns the target Protein phosphatase 1D (Homo sapiens) (UniProt O15297). In words: RapidFire Mass Spectrometry qHTS Assay for Modulators of WT P53-Induced Phosphatase 1 (WIP1) (AID 1347424).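 Note: amount of dephosphorylated VEPPL-S-QETFS peptide product formed by WIP1; plate controls were DMSO wells for no effect and GSK830371 inhibitor control at 10 µM for full effect.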 The note with it: WIP1 dephosphorylation of phosphopeptide, RapidFire MS; series mostly up to 63 µM. The essentials: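 Mass-spectrometric measurement of dephosphorylated peptide after a 5 min room-temperature reaction of 10 nM WIP1 with 2 uM phosphopeptide, following 1 h compound preincubation in 30 mM MgCl2 buffer.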
(In general: Quantitative high-throughput screening tests each substance at several concentrations.)
With `O=c1[nH]c(=O)c2[nH]c(=O)[nH]c2[nH]1`, the activity change, negative = inhibition was -6.34% [at 12.6 µM] (inactive). As for `O=c1cc[nH]c(=O)[nH]1`, the compound was classed as inactive.

Consider `C[C@@H]1CCN(C(=O)[C@H](CCCN=C(N)N)NS(=O)(=O)c2cccc3c2NC[C@H](C)C3)[C@@H](C(=O)O)C1`, for which the compound was called inactive.

In the case of `O=C(O)c1ccccc1O`, the compound was classed as inactive. In the case of `CC(=O)Oc1ccc(C2(c3ccc(OC(C)=O)cc3)C(=O)Nc3ccccc32)cc1`, the compound was called inactive. With `C[C@@H]1CC[C@@]2(OC1)O[C@H]1C[C@H]3[C@@H]4CC[C@H]5C[C@@H](O)CC[C@]5(C)[C@H]4CC(=O)[C@]3(C)[C@H]1[C@@H]2C`, the activity change, negative = inhibition was 12.5% [at 6.17 µM] (inactive). Take `CCCCN(CCCC)CCCOC(=O)c1ccc(N)cc1`: the call was inactive. In the case of `c1ccc2c(CC3=NCCN3)cccc2c1`, the result was inactive. As for `CC1(C)OC(=O)NC1=O`, the outcome was inactive.

As for `CS(=O)(=O)c1ccc([C@@H](O)[C@@H](CF)NC(=O)C(Cl)Cl)cc1`, the compound was classed as inactive. With `Oc1cccc(O)c1`, the compound was classed as inactive.

For `C[C@@H]1C[C@H]2[C@@H]3C[C@H](F)C4=CC(=O)C=C[C@]4(C)[C@@]3(F)[C@@H](O)C[C@]2(C)[C@@]1(O)C(=O)CO`, the compound was classed as inactive. Take `COc1cc2[nH]c(=O)[nH]c(=O)c2cc1OC`: the compound was classed as inactive.

On to `COc1ccc2cc1Oc1ccc(cc1)C[C@H]1c3c(cc4c(c3Oc3cc5c(cc3OC)CCN(C)[C@@H]5C2)OCO4)CCN1C`, for which the outcome was inactive.

In the case of `CC(=O)Oc1c(C)c(C)c2c(c1C)CC[C@@](C)(CCC[C@H](C)CCC[C@H](C)CCCC(C)C)O2`, the compound was classed as inactive. For `Cc1cccc(C)c1NC(=O)CN(CC(=O)O)CC(=O)O`, the compound was classed as inactive.

As to `O=C1O[C@H](CO)[C@@H](O)[C@H](O)[C@H]1O`, the compound was called inactive. On to `O=C(O)c1ccccn1`, for which the result was inactive. `CCCCOC(=O)c1ccc(O)cc1`: the result was inactive.

Take `O=C(O)CN1C(=O)c2cccc3cccc(c23)C1=O`: the result was inactive. Consider `CCN(CC)C(=O)Nc1ccc(OCC(O)CNC(C)(C)C)c(C(C)=O)c1` (configuration not stated), for which the compound was called inactive. In the case of `CC(=O)O[C@@]12CO[C@@H]1C[C@H](O)[C@@]1(C)C(=O)[C@H](O)C3=C(C)[C@@H](OC(=O)[C@H](O)[C@@H](NC(=O)OC(C)(C)C)c4ccccc4)C[C@@](O)([C@@H](OC(=O)c4ccccc4)[C@H]21)C3(C)C`, the compound was called inactive.

As for `O=C1NS(=O)(=O)c2ccccc21`, the compound was called inactive. Regarding `CN1[C@@H]2CC(OC(=O)[C@H](CO)c3ccccc3)C[C@H]1[C@@H]1O[C@@H]12` (some centres not stated), the call was inactive.

Consider `O=c1cc[nH]c(=S)[nH]1`, for which the outcome was inactive. For `CCCCCCCCCCCCCCCCCCOCC(O)CO` (configuration not stated), the call was inactive. Turning to `Oc1cn2c(n1)Nc1ccc(Cl)c(Cl)c1C2`, the compound was classed as inactive.

With `CC[N+](CC)(CC)CCOc1ccc(/C=C/c2ccccc2)cc1`, the call was inactive. On to `CCOC(=O)c1ccc(O)cc1`, for which the compound was called inactive.

Take `CC(=O)Nc1ccc(/C=N/NC(N)=S)cc1`: the compound was called inactive. Same read-out and setting: the entry for `NC(=O)NC(=O)Cc1ccccc1` is “inactive”. Consider `CCCCOc1cc(C(=O)OCCN(CC)CC)ccc1N`, for which the call was inactive.
